The source of these data is PubChem BioAssay AID588827 (Broad Institute, 2011).

The campaign covered roughly 2,400 compounds. About 20 (0.8%) were called active. About 19% were inconclusive and are not listed.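 The calls were made as follows: active = fitted half-maximal concentration for signal decrease at or below twice the top tested dose, in every repeat run; inconclusive = repeat runs disagree, or flat partial inhibition, or poor fit; inactive = all runs flat, wrong-direction or potency beyond limit.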 Only a sample is shown. Results with a measured potency or affinity are listed apart.

This experiment in a line: decrease of heat-induced HSF-1 GFP reporter, dose response, NIH3T3 R4 cells, GFP/RFP, cherry-pick, set 4 (AID 588827). Particulars: NIH3T3 R4 HSF-1 GFP reporter, heat shock, 48 h; series mostly up to 19.5 µM.
Turning to `COc1ccc2nnc(-c3ccc(C(F)(F)F)cc3)n2n1`, the compound was called inactive. Regarding `O=C1CCCC/C1=N\Nc1ccc(C2CCCCC2)cc1`, the compound was called inactive.

As for `COc1ccc(C(=O)C2CCCN(S(=O)(=O)c3ccccc3F)C2)c(C)c1` (stereo not given), the outcome was inactive.

For the compound `Cc1cc(S(=O)(=O)N2CCN=C2c2ccccc2)c(C)cc1Cl`, the outcome was inactive. Under `COc1cc(/C=N/N=C2/C(=O)Nc3ccccc32)cc(OC)c1O` stands “inactive”; under `O=C(NCc1ccco1)C(=O)NCC(c1ccco1)N1CCOCC1` (stereo not given), “inactive”; under `CCOC(=O)C1(CCOc2ccccc2)CCN(Cc2cccc(-n3cccn3)c2)CC1`, “inactive”.

In the case of `CC(=O)N/N=C(\C)CC(=O)NC(C)(C)C`, the result was inactive. As for `C=CCn1c(C)cc(C(=O)CSc2nnc(NC(C)C)s2)c1C`, the result was inactive. To `CCCCN1CNC(=S)N(c2ccc(C(=O)OCC)cc2)C1` belongs “inactive”; to `COc1ccc(-c2oc3ccccc3c2C(=O)Oc2ccccc2)cc1`, “inactive”. To `Cc1ccc(-c2nn(-c3ccccc3)cc2CN(C)C(=O)CCC(=O)O)cc1C` belongs “inactive”; to `O=[N+]([O-])c1cccc(-c2nnc(-c3ccccc3)o2)c1`, “inactive”. Take `Cc1ccc(C(=O)N/C(=C/c2ccco2)C(=O)Nc2cccc(C(=O)O)c2)cc1`: the compound was classed as inactive. `Cc1cccc(OCC(=O)Nc2cccc(C(=O)NCC(C)C)c2)c1`: the result was inactive. As for `COc1ccc(C2NS(=O)(=O)N=C2N)cc1` (stereo not given), the outcome was inactive. For `CC(=O)C1C(=O)c2c(cccc2[N+](=O)[O-])C1=Nc1ccc(S(N)(=O)=O)cc1` (stereo not given), the compound was classed as inactive. On to `CCOC(=O)N1CCN(S(=O)(=O)c2ccc3c(c2)OCC(=O)N3)CC1`, for which the outcome was inactive. `Cc1ccc(-c2cn(-c3ccccc3)c(=S)[nH]2)cc1C`: the result was inactive. As for `O=C(Nc1ccccc1N1CCCCC1)C1CCN(C(=O)c2ccc(Cl)cc2)CC1`, the result was inactive.

As to `CCOC(=O)c1c(NC(=O)CSc2nnc(-c3c[nH]c4ccccc34)n2C)sc2c1CCCC2`, the compound was classed as inactive. `O=C(NCCCn1ccnc1)C(=O)NCC1OCCN1S(=O)(=O)c1cc(F)ccc1F` (stereo not given): the compound was called inactive. As to `O=C(O)CCSc1nnc(-c2ccc3c(c2)OCO3)o1`, the result was inactive. As to `Cc1c(C(=O)c2no[n+]([O-])c2C(=O)c2cnn(C)c2C)cnn1C`, the result was inactive. With `O=S(=O)(Nc1cccc(Oc2cnccn2)c1)c1ccc(F)cc1`, the compound was classed as inactive. `CCOc1cc(/C=N/NC(=O)c2cccc(S(=O)(=O)N3CCOCC3)c2)ccc1OCC(=O)N(C)C`: the compound was classed as inactive.

For `Cc1ccc(-c2cc3c(N=O)c4ccccc4c-3n[nH]2)cc1`, the compound was classed as inactive. In the case of `CCCN(CCC)C(=O)CSc1nc2ccsc2c(=O)n1NC(=O)c1ccccc1`, the call was inactive.

Consider `COc1cccc(C(c2sc3nc(C)nn3c2O)N2CCN(C(=O)c3ccco3)CC2)c1` (stereo not given), for which the compound was called inactive. Regarding `Cn1c(=O)c2ccccc2n(Cc2ccccc2Cl)c1=O`, the compound was classed as inactive. Under `O=C(CCl)NC(Cc1ccccc1)c1ccccc1` (stereo not given) stands “inactive”; under `COC(=O)c1cc(S(=O)(=O)NCCc2ccccc2)c[nH]1`, “inactive”. For `O=C(CCl)N=c1sccn1Cc1ccc(Cl)cc1Cl`, the result was inactive. Regarding `Cc1ccc(S(=O)(=O)N2CCN(CC(=O)N/N=C\c3ccncc3)CC2)cc1`, the result was inactive. Consider `O=C(O)c1ccc2nc(-c3ccccc3)sc2c1`, for which the outcome was inactive. Under `Cn1c(=O)c2c(SCC(=O)N3CCCc4ccccc43)nc(C3CC3)nc2n(C)c1=O` stands “inactive”.

As to `Cc1ccc(C)c(NC(=O)COc2coc(CN3CCc4ccccc4C3)cc2=O)c1`, the result was inactive. Consider `Cc1ccc2[nH]c(=O)c(CN(C(=O)c3cccc([N+](=O)[O-])c3)C(C)C)cc2c1`, for which the call was inactive.

`O=C(Nc1ccc(S(=O)(=O)N2CCOCC2)cc1)c1ccc(Cl)cc1Cl`: the result was inactive. For `COC(=O)c1nn(-c2ccc3c(c2)CCN3C(C)=O)cc1O`, the result was inactive. Regarding `Cc1cc(C)c2[nH]c(=O)c(C(c3nnnn3CC3CCCO3)N3CCC(C)CC3)cc2c1` (stereo not given), the result was inactive. As for `N=C(N)SCc1ccccc1Cl`, the compound was called inactive.

Consider `COc1ccc(C(=O)NCc2nnc(SCC(=O)N3CCC(C)CC3)o2)cc1OC`, for which the compound was called inactive. To `O=C(Cn1nc2ccccc2n1)N/N=C/c1cc([N+](=O)[O-])ccc1O` belongs “inactive”. For `O=C(Oc1ccccc1Cl)c1ccc(-n2cncn2)nc1`, the compound was called inactive. To `COc1ccc(S(=O)(=O)N2CCCCCC2)cc1C(=O)OCC(=O)NC(C)(C)C` belongs “inactive”; to `Nc1ccccc1-c1nc2ccccc2s1`, “inactive”; to `COc1ccc(S(=O)(=O)N2CCCC2)cc1C(C)C`, “inactive”. For the compound `O=C(N1CCCCC1)N1CCN(S(=O)(=O)c2ccccc2)CC1`, the compound was called inactive. For `Cc1nc2sccn2c(=O)c1S(=O)(=O)Nc1ccc(N2CCOCC2)c(Cl)c1`, the compound was called inactive. In the case of `COC(=O)c1cccc(NC(=O)CN2CCN(Cc3ccccc3)CC2)c1`, the result was inactive. Take `CN1CCc2c(sc(/N=C/c3cc(C(C)(C)C)ccc3O)c2C#N)C1`: the outcome was inactive.

As to `COc1ccc2[nH]c3c(=O)n(CCCN4CCOCC4)cnc3c2c1`, the result was inactive. For `CCO/C(C)=C1/SC(=S)NC1=O`, the call was inactive. On to `c1ccc(OCCSc2nc3ccccc3o2)cc1`, for which the compound was called inactive.

With `COc1cc(NC(=O)c2cc(C)nc3ccccc23)cc(OC)c1`, the result was inactive.

As for `COc1cccc(C(=O)c2c[nH]c(C(=O)NCc3ccco3)c2)c1`, the outcome was inactive.

Take `COc1ccc(CNC(=O)c2cnc3scc(C)n3c2=O)cc1`: the compound was classed as inactive.

For `COc1ccc(Cl)cc1C(=O)NCC(=O)OCc1ccccc1`, the outcome was inactive. To `O=C(CCNC(=O)c1ccc(Cl)cc1)Nc1ncccc1O` belongs “inactive”; to `CCCCOC(=O)CSCC(=O)Nc1cc(C)on1`, “inactive”; to `CCN(CC)S(=O)(=O)c1ccc2c(c1)c(=O)c(C(=O)NCc1ccco1)cn2C`, “inactive”. For `CC(=O)N(c1ccc2oc(=O)sc2c1)S(=O)(=O)c1ccc(C(=O)O)cc1`, the result was inactive. For the compound `CCOC(=O)c1cc(S(=O)(=O)N2CCc3ccccc32)cn1C`, the outcome was inactive. Turning to `Fc1ccccc1N1CCN(Cc2cc(-c3ccccc3)on2)CC1`, the result was inactive. With `CCc1ccccc1NC(=O)CSc1nnc(-c2ccncc2)o1`, the compound was classed as inactive. For `COCCNC(=O)C(OC(=O)c1cccs1)c1ccccc1` (stereo not given), the compound was called inactive. Take `COc1ccc(CCNC(=O)CN(c2ccc(OC)c(OC)c2)S(C)(=O)=O)cc1OC`: the outcome was inactive. In the case of `CCC(NC(=S)NCc1ccccc1)C(=O)O` (stereo not given), the call was inactive.

On to `CCOCCn1c(SCC(=O)OCc2ccccc2)nc2c1c(=O)[nH]c(=O)n2C`, for which the compound was called inactive. With `CC(C)c1nc2ccccc2c2nnc(SCC(=O)NCc3ccco3)n12`, the compound was called inactive. With `CC(=O)Nc1ccc(-c2cn3c(n2)SCC3)cc1`, the call was inactive. For the compound `CC1(C)Cc2nc3[nH]c(=S)n(-c4ccccc4)c(=O)c3cc2CO1`, the compound was called inactive. In the case of `Cc1ccc(S(=O)(=O)c2ccc(Oc3ccccc3)cc2)cc1`, the call was inactive.

As for `CC1CCCN(c2ncnc3c2cnn3-c2ccc(Cl)cc2)C1` (stereo not given), the call was inactive. To `COc1ccc(Cn2nnnc2C(c2cc3cccc(C)c3[nH]c2=O)N2CCN(C)CC2)cc1` (stereo not given) belongs “inactive”. To `CC(C)c1ccc(NC(=O)N(CCc2nc3ccccc3[nH]2)C2CCCC2)cc1` belongs “inactive”; to `CCCS(=O)(=O)N1CCc2cc(OC)c(OC)cc2C1`, “inactive”; to `CCC(Sc1nc2cc(OC)c(OC)cc2c(=O)n1CCc1ccc(S(N)(=O)=O)cc1)C(=O)NCCOC` (stereo not given), “inactive”.

Regarding `O=C(N/N=C/c1ccccn1)c1ccc([N+](=O)[O-])cc1`, the call was inactive. As to `CN(C)c1ccc(CNc2ccc3c(c2)ncn3C(C)(C)C)cc1`, the result was inactive. With `COc1cccc(-n2nc(-c3ccnn3-c3cccc(Cl)c3)c(=O)n(C)c2=O)c1`, the compound was classed as inactive. To `CCOC(=O)c1cc2sccc2n1CC(=O)Nc1ccc(OC)cc1` belongs “inactive”. With `Cc1cccc(-c2ocnc2C(=O)N2CCN(C(=O)c3cccs3)CC2)c1`, the compound was classed as inactive. As to `CCOC(=O)c1c(C)nc2c(C)cccn12`, the call was inactive.

For `CC(C)(C)C(=O)OCc1nc(-c2ccc3c(c2)OCCO3)cs1`, the result was inactive. Turning to `Cc1nn(C(C)(C)C)c(C)c1/C=N/OC(=O)Nc1ccc(Cl)c(Cl)c1`, the compound was called inactive. To `Nc1nc(CSC(=S)N2CCCCC2)nc(Nc2ccccc2)n1` belongs “inactive”.

For `NS(=O)(=O)c1ccc(NC2=CC(=O)C(=O)c3ccccc32)cc1`, the outcome was inactive.

Take `Cn1c(NC(=O)c2ccccc2NC(=O)C(C)(C)C)nc2ccccc21`: the outcome was inactive.
